Results filed as inconclusive are left out. Entries that show only a call come without a potency. Activity calls are given as the source filed them.
What follows are molecules tested against Glucocorticoid receptor (Homo sapiens) (UniProt P04150) (assay: qHTS assay to identify small molecule agonists of the glucocorticoid receptor (GR) signaling pathway (AID 720691; active means well fitted activation curve with a large enough effect in the signal ratio in the repeat runs, not every such curve was filed as active; the % refers to the signal ratio)). Details: GR-bla HeLa, beta-lactamase reporter ratio, 18 h; series mostly up to 62.4 µM.
Summary of the method: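 GR-bla HeLa cells carrying a GRE-driven beta-lactamase reporter, exposed to compounds for 18 h at 37 C. Reporter activation read as fluorescence after 2 h with LiveBLAzer B/G FRET substrate at room temperature.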

Chain of Glucocorticoid receptor (Homo sapiens) (P04150 whole entry, looked up): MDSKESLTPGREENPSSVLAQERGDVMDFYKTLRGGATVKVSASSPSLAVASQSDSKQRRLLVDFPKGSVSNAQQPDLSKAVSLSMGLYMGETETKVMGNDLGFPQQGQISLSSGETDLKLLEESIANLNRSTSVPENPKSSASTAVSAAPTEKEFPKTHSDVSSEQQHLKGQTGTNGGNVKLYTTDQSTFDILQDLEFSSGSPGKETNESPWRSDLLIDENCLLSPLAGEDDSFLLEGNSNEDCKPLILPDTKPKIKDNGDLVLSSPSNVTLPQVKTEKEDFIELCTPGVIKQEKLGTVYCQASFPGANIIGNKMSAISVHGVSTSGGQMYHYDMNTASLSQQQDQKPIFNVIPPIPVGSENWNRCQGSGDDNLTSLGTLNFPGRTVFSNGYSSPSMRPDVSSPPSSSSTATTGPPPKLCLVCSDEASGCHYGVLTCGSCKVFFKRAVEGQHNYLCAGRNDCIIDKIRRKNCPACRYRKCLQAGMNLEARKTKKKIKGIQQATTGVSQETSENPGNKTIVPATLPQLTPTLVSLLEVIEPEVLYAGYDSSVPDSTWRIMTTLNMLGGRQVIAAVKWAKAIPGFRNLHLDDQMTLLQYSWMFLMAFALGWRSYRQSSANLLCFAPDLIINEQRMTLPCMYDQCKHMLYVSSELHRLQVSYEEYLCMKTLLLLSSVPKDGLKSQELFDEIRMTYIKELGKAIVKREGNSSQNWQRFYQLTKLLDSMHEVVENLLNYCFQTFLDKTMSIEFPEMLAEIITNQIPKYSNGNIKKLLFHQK

Compound	Potency
CC(C)(O)CCCC1=CCC(C=O)CC1 (stereo unspecified)	inactive
C[C@@H]1NC(=O)[C@@H](N)CNC(=O)[C@H](C2CCNC(N)=N2)NC(=O)/C(=C/NC(N)=O)NC(=O)[C@H](CNC(=O)C[C@@H](N)CCCN)NC1=O (stereo partly specified)	inactive
COc1cc(C(=O)NC2CCCNC2)cc(OC)c1OC (stereo unspecified)	inactive
Cc1nc2ccc(Cl)cc2[nH]1	inactive
CC(C)C(C)C	inactive
c1coc(Cn2cccc2)c1	inactive
COc1cnc(NS(=O)(=O)c2ccc(N)cc2)nc1	inactive
Cc1cc(N)no1	inactive
CC(C)(C)c1ccc(N)cc1	inactive
CCCc1ccc(O)c(OC)c1	inactive

The molecules below were run against Glucocorticoid receptor (Homo sapiens) (UniProt P04150) (assay: qHTS assay to identify small molecule antagonists of the glucocorticoid receptor (GR) signaling pathway (AID 720692; active means well fitted inhibition curve with a large enough effect in the signal ratio in the repeat runs, not every such curve was filed as active; the % refers to the signal ratio)). Details: GR-bla HeLa, beta-lactamase FRET ratio, dexamethasone-stimulated, 18 h; series mostly up to 58.5 µM.
Summary of the method: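 GR-bla HeLa cells carrying a GRE-driven beta-lactamase reporter received compound after 4 h plating, then dexamethasone (5 nM final). After 18 h at 37C, the FRET substrate was loaded for 2 h at room temperature and fluorescence read.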

Compound	outcome
CC(C)(O)CCCC1=CCC(C=O)CC1 (stereo unspecified)	inactive
C=COCCCCO	inactive
COc1cc(C(=O)NC2CCCNC2)cc(OC)c1OC (stereo unspecified)	inactive
Cc1nc2ccc(Cl)cc2[nH]1	inactive
CCCOc1ccc(C(=O)OCCN(CC)CC)cc1N	inactive
CC(C)C(C)C	inactive
COC(=O)c1ccccc1Cl	inactive
c1coc(Cn2cccc2)c1	inactive
CC/C=C/CCCCCCCCCCOC(C)=O	inactive
Cc1cc(O)c(Cl)cc1C	inactive
CCCc1ccc(O)c(OC)c1	inactive

Source: PubChem BioAssay (Tox21)
